# Shown are actives, neighbours in structure and some others; about 7.5% of the full set was active somewhere.
# Giardia FBPA inh – Giardia lamblia aldolase inhibition; A8B2U2; purified Giardia FBPA; Potency, µM (doses to about 59.6 µM), inactives show at the top dose activity, negative = inhibition, usual class: inhibitors; 290,000 tested, 0.71% active; AID 2451; also: potency is read from the fitted curve at half-maximal effect; nearly all actives have a fitted effect of over 55% in size
# Target sequence (A8B2U2 whole entry, looked up): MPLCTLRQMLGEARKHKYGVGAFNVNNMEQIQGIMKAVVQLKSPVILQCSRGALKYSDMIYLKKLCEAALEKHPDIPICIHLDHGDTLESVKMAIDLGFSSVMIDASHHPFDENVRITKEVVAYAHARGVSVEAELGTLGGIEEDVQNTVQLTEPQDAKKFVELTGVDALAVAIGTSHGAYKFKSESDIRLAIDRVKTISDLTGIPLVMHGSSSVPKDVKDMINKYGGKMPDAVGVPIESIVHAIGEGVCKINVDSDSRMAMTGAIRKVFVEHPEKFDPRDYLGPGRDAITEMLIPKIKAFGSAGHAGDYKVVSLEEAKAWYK
#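 Giardia FBPA (40 nM reagent) was preincubated 10 min at RT with compound (up to 57.5 uM final), then substrate plus GAPDH/TPI/NAD/arsenate coupling system with diaphorase/resazurin was added; resorufin fluorescence (525/598 nm) was read after 20 min.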
# HCV inh – inhibitors of hepatitis C virus infection | Huh7.5.1 HCVcc-Cre infection, luciferase reporter, 44 h | Potency, µM (doses to about 41.8 µM), for inactives: top-dose activity change, negative = inhibition, hits mostly inhibitors | 340,000 tested, 3.4% active | AID 651820; also: potency is read from the fitted curve at half-maximal effect
#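 1,000 cells/well; 4 h culture; + compound; + HCVcc-Cre (~0.5 moi); 44 h; luciferase substrate, RT 15 min; read 15 sec.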
# Vaccinia Venus – inhibitors of vaccinia virus (Venus reporter). Vaccinia virus Venus reporter expression, fluorescence. Potency, µM (top dose mostly 36.5 µM), inactives show at the top dose activity change, negative = inhibition, actives largely listed as inhibitors. 330,000 tested, 0.46% active. AID 720580; calls by dose curve; tested in A549 cells; also: potency is read from the fitted curve at half-maximal effect; nearly all actives have a fitted effect of over 30% in size
# HCMV antiviral – blocks human cytomegalovirus replication | AID 1259415 | HFF cells, HCMV-luciferase reporter, 72 h; stronger effect = lower value | activity change, negative = inhibition, % at 57.5 µM | 410,000 tested, 4.5% active; in the data active = activity change below about -60%; inconclusive = no clear call, values can overlap the other calls; inactive = above about -39%
#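 HFF cells seeded 16 h at 37C, treated with compounds, infected with luciferase-reporter HCMV at MOI 1 PFU/cell; luciferase read at 72 h post infection, normalized to buffer-only and Salinomycin controls.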
# FMDV antiviral – foot and mouth disease virus antiviral activity; FMDV antiviral cell-based qHTS; AID 1159524; Potency, µM (highest dose often 57.9 µM), for inactives: at the highest dose activity change, negative = inhibition, most hits filed as inhibitors; 410,000 tested, 1.2% active; calls by dose curve; tested in HEK293T cells; also: read-out not given here; potency is read from the fitted curve at half-maximal effect; nearly all actives have a fitted effect of over 45% in size
# VACV mCherry inh – vaccinia inhibition (mCherry reporter); AID 720579; Potency, µM (top dose mostly 36.5 µM), inactives show at the highest dose activity change, negative = inhibition, most hits filed as inhibitors; Vaccinia virus mCherry reporter infection, fluorescence; 310,000 tested, 0.63% active; calls by dose curve; tested in A549 cells; also: potency is read from the fitted curve at half-maximal effect; nearly all actives have a fitted effect of over 35% in size
# Starred values were filed as active, the others as inactive; i = inactive; ? = inconclusive; / = no result shown; + = active, no number; ! = not confirmed by another sample; [ ] = dose if it differs, or a comment. Unless noted, calls follow the shape of the dose curve; as a rule, active = well fitted curve in the direction sought with a large enough effect; inconclusive = small, poorly fitted or top-dose-only effect, or another doubt; inactive = no such curve, though single readings can be large; an effect the other way counts as inactive or inconclusive. % is scaled to controls: 0 for no effect and ±100 for the full control effect.
SMILES,Giardia FBPA inh,HCV inh,Vaccinia Venus,HCMV antiviral,FMDV antiviral,VACV mCherry inh
Cc1ccc2c(c1)Oc1ccc(NC(=O)CCCl)cc1C(=O)N2,-1.6%,?,?,-90.5*,-6.1%,?
CCOc1ccc(-c2nnc(NC(=O)Cc3cc(OC)c(OC)c(OC)c3)o2)cc1,5.0%,-5.2%,/,20.2,22.1%,/
COc1cc(OC)c(N(C)S(=O)(=O)c2cccc(C(=O)NCc3cccs3)c2)cc1Cl,/,/,?,-17.8,-17.7%,i
O=C(Nc1ccc(Cl)cc1)Nc1nc(-c2ccccc2O)cs1,-11.6%,?,/,-65.6*,?,/
CC(C)NC(=O)N1CC[C@@]2(CCCN(S(C)(=O)=O)C2)C1,8.4%,/,/,/,-9.6%,/
Cc1cccc(N2CCN(C(=O)C3CCN(c4nnc(-n5cccc5)s4)CC3)CC2C)c1 (centres undefined),-18.1%,?,-6.6%,-4.9,15.8µM*,-13.4%
CC(=O)c1ccccc1NC(=O)c1ccc(N2CCCC2=O)cc1,/,12.6µM*,-18.6%,-9.2,-7.7%,-1.4%
COc1ccc(S(=O)(=O)NCc2ccncc2)cc1NC(=O)c1ccccc1,/,-2.6%,-28.6%,-79.4*,-19.5%,-12.7%
Cc1ccc(-c2noc(CCC(=O)NCCN3CCN(Cc4ccccc4)CC3)n2)cc1,7.7%,?,?,?,-22.6%,/
CC(C)c1nnc(NC(=O)C2CCCN2C(=O)Nc2cccc(Cl)c2)s1 (centres undefined),11.7%,15.8%,1.2%,-1.4,34.8%,i
Cc1ccc2c(c1)CC1(CN2C)C(=O)OC(C)(C)OC1=O,?,9.3%,10µM*,-15.6,-10.0%,7.08µM*
CCOC(=O)c1c(NC(=O)CCN2CCOCC2)sc(C)c1-c1ccccc1,-4.8%,25.1µM*,-19.9%,-30.2,?,i
O=C(Nc1ccccc1)C1CCCN1C(=O)Nc1ccccc1[N+](=O)[O-] (centres undefined),-1.4%,-13.7%,/,-61.5*,-11.8%,/
CCOC(=O)C1CCN(c2ncnc3c2nc2n3CCCCC2)CC1,/,/,0.3%,61.1,21.0%,8.2%
CCOC(=O)CNS(=O)(=O)c1cc(-c2nnc(Nc3ccc4c(c3)OCO4)c3ccccc23)ccc1C,-5.5%,?,-24.6%,-65.2*,34.9%,-7.0%
O=C(COC(=O)c1ccccc1C(=O)c1ccc(Cl)c([N+](=O)[O-])c1)NC1CC1,-10.5%,11.2µM*,10µM*,-99.1*,20µM*,?
COc1ccccc1COC(=O)c1ccc(S(=O)(=O)N2CCOCC2)cc1,/,-11.1%,/,-2.0,-5.5%,/
COCCNC(=O)c1cnn2c(C(F)F)cc(-c3ccc(C)cc3)nc12,0.3%,5.2%,/,-11.7,-7.3%,/
O=C(C1=C[C@H](c2ccc(C(F)(F)F)cc2)C[C@H](OCc2ccc(CO)cc2)O1)N1CCN(Cc2ccc3c(c2)OCO3)CC1,-15.1%,10µM*,?,-17.7,?,-27.6%
COc1cc(OC)c(OC)cc1/C=N/Nc1ncnc2c1[nH]c1ccccc12,1.3%,10µM*,-5.7%,-6.9,-23.4%,i
Cc1cccc(C)c1OCCn1c(CCNC(=O)C2CCCCC2)nc2ccccc21,/,/,-6.6%[7.34 µM],60.3,-15.0%,-18.3%[7.34 µM]
COc1ccc(CCNC(=O)CCCn2c(SCC#N)nc3ccccc3c2=O)cc1OC,2.2%,-18.5%,/,-33.2,-21.5%,/
NC(=O)CSc1nc(C23CC4CC(CC(C4)C2)C3)nc2ccccc12,0.9%,3.4%,?,-35.8,-14.5%,?
C/C(=N\NC(=O)c1nnn(-c2nonc2N)c1-c1ccc2c(c1)OCO2)c1ccc(C)cc1,/,0.2%,20.4%,-33.4,-7.6%,-2.6%
CC(=O)N1CCc2c(sc(NC(=O)c3ccc(S(=O)(=O)N(C)CC4CCCO4)cc3)c2C(N)=O)C1 (centres undefined),/,/,-3.5%,-15.6,-14.7%,i
SMILES,Giardia FBPA inh,HCV inh,Vaccinia Venus,HCMV antiviral,FMDV antiviral,VACV mCherry inh
COc1cc(NC(=O)NCCn2nnc3cc(S(=O)(=O)N(C)C)ccc32)cc(OC)c1,/,/,1.1%,-2.1,5.8%,9.7%
O=S(=O)(NC1c2cccc3cccc(c23)C1Sc1ncccn1)c1ccc(Cl)cc1 (centres undefined),-9.9%,?,?,-71.6*,-19.7%,?
Cc1ccc(-c2csc3nnc(SCC(=O)Nc4nsc(-c5ccccc5)n4)n23)cc1,11.9%,?,-27.9%,?,?,-24.8%
CN1CCN(C(=O)Cn2c(-c3cccs3)cc3ccccc32)CC1,/,/,-9.5%,-14.8,-2.9%,-9.4%
COC(=O)c1ccc(N2C(c3ccsc3)=Cc3cc4c(cc3C2CC(=O)c2ccco2)OCO4)cc1 (centres undefined),/,/,-4.7%,-69.5*,5.4%,27.1%
FC(F)(F)c1nc(-c2cccnc2)ncc1-c1nnnn1-c1ccccc1,-0.4%,?,/,-25.7,0.0%,/
C[C@H](NC(=O)c1ccccn1)C(O)c1nc2ccccc2[nH]1 (some centres undefined),/,/,/,-1.9,/,/
COc1ccc(C=NN(C)C(=O)Nc2cccc(Cl)c2)cc1OC,/,/,/,-8.8,/,/
COc1ccccc1NC(=O)CSc1ccc(-c2sc(C)nc2C)nn1,/,/,-12.1%,42.9,?,-6.8%
CC(CC(=O)Nc1ccc2c(c1)c(=O)n(C)n2Cc1ccc(Cl)cc1)C(F)(F)F (centres undefined),/,/,-11.5%,-71.9*,-14.4%,6.5%
O=c1sc2ccccc2n1COc1ccccc1,6.6%,19.6%,-11.8%,-95.0*,25.2%,-10.3%
Cc1cccc(NC(=O)Nc2cnccn2)c1,0.1%,-10.9%,/,-23.6,18.6%,/
COc1ccc(/C=C2\SC(=S)N(CCC(=O)NCCCn3ccnc3)C2=O)cc1,/,12.8%,/,-31.6,38.9%,/
Cc1ccc(NC(=O)Cn2cnc3sc(C(=O)NCCN(C)C)c(C)c3c2=O)cc1Cl,0.5%,10µM*,/,/,/,/
Cc1cccc(NC(=O)C2CCCN(S(=O)(=O)c3ccc4c(c3)oc(=O)n4C)C2)c1 (centres undefined),-3.6%,-19.2%,-19.4%,+!,23.1%,-22.2%
C=CCNC(=S)NCc1ccccc1,-9.6%,1.1%,/,-5.6,-4.3%,/
CN(CC(=O)Nc1ccc(Cl)cc1F)C1CCS(=O)(=O)C1 (centres undefined),/,7.6%,/,-100.1*,-22.2%,/
O=C1CCCC2=C1C(c1ccccc1)C1=C(CCCC1=O)O2,0.2%,/,/,/,/,/
CCCc1cc(=O)oc2c3c(cc(OCC(=O)NCc4ccccn4)c12)OC(C)(C)CC3,?,10µM*,-11.4%,?,-25.5%,-6.0%
O=C(C[C@H]1C[C@H](C(=O)N2CCCCC2)[C@@]2(CCc3ccccc3)c3[nH]c4ccc(Cl)cc4c3CCN2C1=O)NCCc1ccccn1,/,0.2%,12.6µM*,/,?,?

# Screens as filed in PubChem BioAssay.
